In the OligoGym collection:

target: NUDT18; test: pooled miR-30 sensor sort-seq; sequence = guide strand; settings: shRNA
Further: reference of the scale not given here.

| Sequence | sensor-assay potency score (higher = more potent) |
| --- | --- |
| AACTTTTGGGGGTTCATCCTGG | -0.225 |
| TTGCAGGTCTTCCTCCATCACC | -1.52 |
| TAGTTCAACCAGGTGCAGGATG | -0.826 |

target: NUDT8; test: as above; settings: shRNA

| Sequence | sensor-assay potency score (higher = more potent) |
| --- | --- |
| TACAGCAGCGCCGGCACCCCAC | -1.1 |
| TGGGAAACTGACGTCGCCCTTG | -0.952 |
| TTGTGCCTCCCGGTCAGGCGGC | -1.45 |
| TTTGCGGATCATACACAGGCCG | -0.907 |
| ACCACATCTTGGTCAGCCGGGT | -1.55 |
| ATCTTGGTCAGCCGGGTCGCAC | -1.97 |
| TGGTCAGCCGGGTCGCACTTGC | -1.47 |
| TTGCGGATCATACACAGGCCGC | -1.79 |
| TCAGCCGGGTCGCACTTGCCGC | -1.59 |
| TTGGTCAGCCGGGTCGCACTTG | -1.16 |
| TACACCAGCAAGCACTGGCACC | -1.4 |
| TGTGCACCACATCTTGGTCAGC | -0.734 |

target: NUP188; test: as above; settings: shRNA

| Sequence | sensor-assay potency score (higher = more potent) |
| --- | --- |
| TAGAACAGCAATGAGGTTGTTT | 0.0605 |
| TAGGTGTCTGTGCTGTGCCGTT | -0.606 |
| TATTGATAACTGTCTGTCCTGC | -0.496 |
| TATTGGTCTGCCTACTACCAAA | -1.79 |
| TAATGCTGCAGCATCTTTCGAC | -0.404 |
| TTTTCTTGTCCAGCTCTCCAAG | -0.925 |
| TACTACATAGTATATCTCCAAG | -1.14 |
| TACTCTAACAAGGAGGTGCAGC | -0.568 |
| TTGCTCTTTAAACATCTTGGTT | -0.993 |
| TTACACAGGGTACAAGTCCTTG | -0.672 |
| TAACTCTCTCTTCCACTGCCGG | -0.922 |
| TATCGCATGAATCAGCTCCAAG | -1.05 |

target: NUP214; test: as above; settings: shRNA

| Sequence | sensor-assay potency score (higher = more potent) |
| --- | --- |
| TTTATCAACTATTTTGTTGGGA | 1.13 |
| TTATCAACTATTTTGTTGGGAT | 0.33 |
| TAATCTGATCACTTTGTCGAGC | -0.175 |
| TAAAGTTCACAAATATCTCTGG | 0.255 |
| TTTGTTGGACACAGCAAGCAGA | -0.715 |
| TTTTGTTGGGATCATCTCCGGG | -0.302 |
| TTGACTTTGACAGCAGAGGTTG | -0.446 |
| TTTGTTGGGATCATCTCCGGGT | -0.0183 |
| TAGAACATCATTCACATCTTGG | -0.0154 |
| TAACTCTTCCAACTCCTTCTGA | -0.0589 |
| TTTAGTAGGAAAAATCTGCAAG | -0.492 |
| TAATGATGCTGTCTCTCCGTGC | -0.651 |
